# PubChem BioAssay (Tox21)
# Inconclusive results are not listed. Activity calls are given as the source filed them. Unless noted, calls come from the whole dose curve.
# Test: qHTS assay to identify small molecule agonists of the endoplasmic reticulum stress response signaling pathway - cell viability counter screen (AID 1159517);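 note: HeLa cells carrying an ER stress response element beta-lactamase reporter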
# Settings: ESRE-bla HeLa viability, CellTiter-Glo luminescence, 5 h; series mostly up to 61 µM; activity change, negative = cytotoxicity: at the top concentration
# Method in brief: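 Cells, HeLa ESRE-bla; density, 1,500/well; dosing, 5 hr at 37 C, 5% CO2; readout, CellTiter-Glo luminescence after 30 min RT.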
# % is set by controls: 0 for no effect and ±100 for the full control effect.
# Note: nearly all actives have a fitted effect of over 50% in size.
row,SMILES,"activity change, negative = cytotoxicity"
1,Cc1ccc(N)cc1[N+](=O)[O-],-7.39% [at 78.8 µM] (inactive)
2,C=CCOCC(O)CS(=O)(=O)O (centres undefined),1.42% [at 78.8 µM] (inactive)
3,COc1cccc(OC)c1,-20.9% (inactive)
4,CCC(C(=O)NC(N)=O)c1ccccc1 (centres undefined),1.85% (inactive)
5,CC(=O)NC(Cc1ccccc1)C(=O)O (centres undefined),4.56% (inactive)
6,CC(C)[C@H](N)C(=O)OCCOCn1cnc2c(=O)[nH]c(N)nc21,15.7% (inactive)
7,CCCCc1ccc(N)cc1,-4.67% (inactive)
8,CCCCCCCCCCCCCCC,9.38% (inactive)
9,CCCCCC[C@@H](CCC)C(=O)O,-5.69% (inactive)
10,O=C(O)Cc1cc(I)c(Oc2cc(I)c(O)c(I)c2)c(I)c1,6.47% (inactive)
11,C=C(C)C(=O)NCCC[N+](C)(C)C,9.29% (inactive)
12,CC(=O)OC(C)(C)C,5.34% (inactive)
13,C=C(C)C1CC=C(C)C(O)C1 (centres undefined),4.51% [at 78.8 µM] (inactive)
14,CCCCCCCCCCCCCCCCCCOCC(O)CO (centres undefined),10.4% (inactive)
15,O=C(O)/C=C/c1ccc(Cn2ccnc2)cc1,-9.58% (inactive)
16,CC(=O)CCc1ccc(O)cc1,2.5% (inactive)
17,C1CCCCCCCCCCC1,-2.79% [at 28.5 µM] (inactive)
18,COC(=O)CCCCCCCCC(=O)OC,10.5% [at 78.8 µM] (inactive)
19,OCC(O)[C@@H](O)[C@H](O)[C@H](O)CO[C@H]1O[C@H](CO)[C@@H](O)[C@H](O)[C@H]1O (some centres undefined),11.3% (inactive)

row,SMILES,"activity change, negative = cytotoxicity"
1,CC(C)(C)C(=O)/C=C/c1ccc(Cl)cc1,-1.97% (inactive)
2,COC(=O)[C@H]1[C@H]2C[C@@H]3c4[nH]c5cc(OC)ccc5c4CCN3C[C@H]2C[C@@H](OC(=O)COc2ccc(OC)cc2)[C@@H]1OC,5.25% (inactive)
3,CCCCOCC(C)OCC(C)O (centres undefined),-3.19% [at 78.8 µM] (inactive)
4,CC(C)(C)OC(=O)N1C[C@@H](F)C[C@H]1C(=O)O,-0.441% [at 78.8 µM] (inactive)
5,NC(=O)c1ncn([C@@H]2O[C@H](CO)[C@@H](O)[C@H]2O)c1N,3.23% (inactive)
6,CC(C)c1ccc2oc3nc(N)c(C(=O)O)cc3c(=O)c2c1,-20.4% (inactive)
7,C/C=C1\C(=O)C[C@H]2[C@@H]3CCC4=CC(=O)CC[C@]4(C)[C@H]3CC[C@]12C,3.69% (inactive)
8,Cc1nc(-c2ccc(OCC(C)C)c(C#N)c2)sc1C(=O)O,4.54% (inactive)
9,Fc1ccccc1-c1ccccc1,-19.9% [at 78.8 µM] (inactive)
10,Nc1nc2c(ncn2CCC(CO)CO)c(=O)[nH]1,-5.77% (inactive)
11,CCCCCCCCN(C)CCCCCCCC,0.421% [at 78.8 µM] (inactive)
12,FC(F)(F)C(F)(F)C(F)(F)C(F)(F)C(F)(F)C(F)(F)C(F)(F)C(F)(F)C(F)(F)C(F)(F)F,-26.7% [at 6.95 µM] (inactive)
13,CCC(=O)Nc1cccc(N)c1,0.303% (inactive)
14,COC[C@H](c1ccc(C(F)(F)F)cc1)N1CCN(C2(C)CCN(C(=O)c3c(C)ncnc3C)CC2)C[C@H]1C,-6.88% (inactive)
15,COCCOC(=O)CC#N,-13.1% (inactive)
16,CN(C)CCOC(c1ccc(Cl)cc1)c1ccccn1 (centres undefined),1.18% (inactive)
17,CCCCCCOC(=O)c1ccccc1O,-7.58% (inactive)
18,CCC(=O)/C=C/c1ccc(OC)cc1,15% (inactive)

# Test: qHTS assay to identify small molecule antagonists of the retinoid-related orphan receptor gamma (ROR-gamma) signaling pathway - cell viability counter screen (AID 1159520; active = well fitted cell-killing curve with a large enough effect in the repeat runs)
# Settings: Tet-on RORgamma CHO cells viability, ATP luminescence, 16 h; series mostly up to 92.4 µM; activity, negative = cytotoxicity: at the top concentration
# Method in brief: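 Cytotoxicity was read from cellular ATP (CellTiter-Glo luminescence) after 16 hr at 37 C with 1 uM doxycycline induction. The inducer was added 2 hr after compound transfer to Tet-on ROR gamma CHO cells.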
row,SMILES,"activity, negative = cytotoxicity"
1,Cc1ccc(N)cc1[N+](=O)[O-],-15.8% (inactive)
2,C=CCOCC(O)CS(=O)(=O)O (centres undefined),-2.2% (inactive)
3,COc1cccc(OC)c1,8.28% (inactive)
4,CCC(C(=O)NC(N)=O)c1ccccc1 (centres undefined),-3.86% (inactive)
5,CC(=O)NC(Cc1ccccc1)C(=O)O (centres undefined),-1.89% [at 42.5 µM] (inactive)
6,CC(C)[C@H](N)C(=O)OCCOCn1cnc2c(=O)[nH]c(N)nc21,6.1% [at 42.5 µM] (inactive)
7,CCCCc1ccc(N)cc1,-4.52% (inactive)
8,CCCCCCCCCCCCCCC,0.271% (inactive)
9,CCCCCC[C@@H](CCC)C(=O)O,-0.482% [at 42.5 µM] (inactive)
10,O=C(O)Cc1cc(I)c(Oc2cc(I)c(O)c(I)c2)c(I)c1,2.52% [at 42.5 µM] (inactive)
11,C=C(C)C(=O)NCCC[N+](C)(C)C,0.815% (inactive)
12,CC(=O)OC(C)(C)C,-0.626% (inactive)
13,C=C(C)C1CC=C(C)C(O)C1 (centres undefined),0.329% (inactive)
14,CCCCCCCCCCCCCCCCCCOCC(O)CO (centres undefined),-4.33% [at 42.5 µM] (inactive)
15,O=C(O)/C=C/c1ccc(Cn2ccnc2)cc1,7.15% [at 42.5 µM] (inactive)
16,CC(=O)CCc1ccc(O)cc1,5.45% (inactive)
17,C1CCCCCCCCCCC1,0.201% [at 19 µM] (inactive)
18,COC(=O)CCCCCCCCC(=O)OC,-14% (inactive)
19,OCC(O)[C@@H](O)[C@H](O)[C@H](O)CO[C@H]1O[C@H](CO)[C@@H](O)[C@H](O)[C@H]1O (some centres undefined),-1.01% (inactive)

row,SMILES,"activity, negative = cytotoxicity"
1,CC(C)(C)C(=O)/C=C/c1ccc(Cl)cc1,-1.14% (inactive)
2,COC(=O)[C@H]1[C@H]2C[C@@H]3c4[nH]c5cc(OC)ccc5c4CCN3C[C@H]2C[C@@H](OC(=O)COc2ccc(OC)cc2)[C@@H]1OC,-6.45% [at 42.5 µM] (inactive)
3,CCCCOCC(C)OCC(C)O (centres undefined),15.8% (inactive)
4,CC(C)(C)OC(=O)N1C[C@@H](F)C[C@H]1C(=O)O,-9.48% (inactive)
5,NC(=O)c1ncn([C@@H]2O[C@H](CO)[C@@H](O)[C@H]2O)c1N,3.35% [at 42.5 µM] (inactive)
6,CC(C)c1ccc2oc3nc(N)c(C(=O)O)cc3c(=O)c2c1,-1.41% [at 42.5 µM] (inactive)
7,C/C=C1\C(=O)C[C@H]2[C@@H]3CCC4=CC(=O)CC[C@]4(C)[C@H]3CC[C@]12C,-14.2% [at 42.5 µM] (inactive)
8,Cc1nc(-c2ccc(OCC(C)C)c(C#N)c2)sc1C(=O)O,4.1% [at 42.5 µM] (inactive)
9,Fc1ccccc1-c1ccccc1,-7.32% (inactive)
10,Nc1nc2c(ncn2CCC(CO)CO)c(=O)[nH]1,6.83% [at 42.5 µM] (inactive)
11,CCCCCCCCN(C)CCCCCCCC,-0.233% (inactive)
12,FC(F)(F)C(F)(F)C(F)(F)C(F)(F)C(F)(F)C(F)(F)C(F)(F)C(F)(F)C(F)(F)C(F)(F)F,0.201% [at 8.39 µM] (inactive)
13,CCC(=O)Nc1cccc(N)c1,-0.891% (inactive)
14,COC[C@H](c1ccc(C(F)(F)F)cc1)N1CCN(C2(C)CCN(C(=O)c3c(C)ncnc3C)CC2)C[C@H]1C,-4.11% [at 42.5 µM] (inactive)
15,COCCOC(=O)CC#N,0.444% (inactive)
16,CN(C)CCOC(c1ccc(Cl)cc1)c1ccccn1 (centres undefined),0.927% [at 42.5 µM] (inactive)
17,CCCCCCOC(=O)c1ccccc1O,-12% (inactive)
18,CCC(=O)/C=C/c1ccc(OC)cc1,-3.06% (inactive)
